These results are taken from PubChem BioAssay (EPA / NIEHS).

Broadly, the AC50 is the midpoint of the concentration-response curve, whichever way the signal moves.

Molecules are shown by their SMILES. Records with an inconclusive call do not appear. The source made the active and inactive calls. Rule for the calls, unless noted: active = hit-call score of the fitted dose curve at least 0.9, where 1 is the maximum; inactive = score below 0.9.

A short description of test [1]: IUF_NPC1b_proliferation_BrdU_72hr: Leibniz Research Institute for Environmental Medicine (IUF) 72-hour Neural Progenitor Cell Bromodeoxyuridine (BrdU) Proliferation Assay (NPC1b) (AID 2284207). The gist of the method:
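Neural progenitor spheres of human fetal origin are treated for three days; BrdU added for the last 16 h is quantified by luminescence ELISA, with DMSO as baseline and EGF/FGF omission as positive control.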

A short description of test [2]: IUF_NPC1a_proliferation_area_72hr: Leibniz Research Institute for Environmental Medicine (IUF) 72-hour Neural Progenitor Cell Proliferation Area Assay (NPC1a) (AID 2284208). The gist of the method: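 hNPC spheres (human fetal cortex, GW 16-19), one per poly-Hema U-bottom well; EGF+FGF medium; dosed day 0, no re-dosing; 72 h, 37C, 5% CO2; phase-contrast sphere area; DMSO = baseline; minus-GF = positive ctrl.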

The nature of test [3]: IUF_NPC1_viability_72hr: Viability Assessment at 72 hours in the Leibniz Research Institute for Environmental Medicine (IUF) Neural Progenitor Cell Proliferation Assay (NPC1) (AID 2284209). The gist of the method: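 Three-day continuous exposure of human neural progenitor spheres under EGF/FGF-driven proliferation; cell viability scored by alamar blue signal versus DMSO.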

Test [4] in a line: CCTE_Shafer_MEA_dev_mutual_information_norm: CCTE's Neural Network Formation Assay for Mutual Information Normalization, Shafer Lab (AID 2284091).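 For AC50: mutual information between electrodes summarised as area under curve across four recording days; potency is for a decrease in mutual information relative to DMSO.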 The gist of the method: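 Exposure of primary rat cortical neurons began at plating and ran to DIV 12, with full media and treatment renewal after DIV 5 and 9 recordings. Mutual information AUC (DIV 5–12) was analysed for loss versus DMSO.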

Test [5] can be described thus: CCTE_Shafer_MEA_dev_correlation_coefficient_mean: CCTE's Neural Network Formation Assay for Mean Correlation Coefficient, Shafer Lab (AID 2284093).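 For AC50: well mean pairwise spike train correlation integrated as AUC over recording days 5 to 12; potency fitted for loss of correlation relative to DMSO vehicle wells.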 An outline of the steps:
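Extracellular firing from rat cortical networks on 48-well MEAs, DMSO-referenced, negative fitting direction. Compound present from plating to DIV12; mean pairwise correlation per well integrated over DIV5–12 recordings by trapezoidal AUC.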

The nature of test [6]: CCTE_Mundy_HCI_Cortical_Synap_Neur_Matur_NeuriteSpotCountPerNeuriteLength: CCTE's Synaptogenesis and Neurite Maturation Assay in rat cortical cells for Neurite Spot Count per Neurite Length, Mundy Lab (AID 2284210). An outline of the steps: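 Neurite-associated synapse density (synaptophysin puncta per unit neurite length) is measured by fluorescence high-content imaging in rat cortical cultures treated from DIV 7 and fixed at DIV 12, with DMSO as negative control.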

The nature of test [7]: CCTE_Mundy_HCI_Cortical_Synap_Neur_Matur_BPCount: CCTE's Synaptogenesis and Neurite Maturation Assay in rat cortical cells for Branch Point Count, Mundy Lab (AID 2284211). The gist of the method: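 In this multiplexed morphology assay, cortical cells from rat receive chemicals at DIV 7 and are fixed at DIV 12, then immunostained and imaged; branch points are counted, with DMSO as baseline.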

A short description of test [8]: CCTE_Mundy_HCI_Cortical_NOG_NeuriteCount: CCTE's Neurite Outgrowth Assay in rat cortical cells for Neurite Count, Mundy Lab (AID 2284212).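 Note: cells fixed about two days after chemical exposure began.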 The gist of the method:
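Rat cortical primary cells; compound added 2 h post-plating, 1/10 dilution of working solution. Anti-betaIII-tubulin/AF488 ICC; ArrayScan neurite count vs DMSO.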

Test [9] in a line: CCTE_Mundy_HCI_Cortical_NOG_NeuriteLength: CCTE's Neurite Outgrowth Assay in rat cortical cells for Neurite Length, Mundy Lab (AID 2284213). The gist of the method: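 First, rat primary cortical cells were plated and, 2 h later, given test chemical as a 1/10 dilution. Finally, βIII-tubulin immunostaining enabled automated imaging of neurite length.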
Test [10] can be described thus: CCTE_Mundy_HCI_Cortical_Synap_Neur_Matur_NeuriteLength: CCTE's Synaptogenesis and Neurite Maturation Assay in rat cortical cells for Neurite Length, Mundy Lab (AID 2284214). The gist of the method: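 DMSO-normalised neurite length, from high-content imaging of anti-MAP2-stained rat cortical cells fixed at DIV 12. Glia were suppressed with AraC (DIV 5) before chemical exposure from DIV 7.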

A short description of test [11]: CCTE_Mundy_HCI_Cortical_Synap_Neur_Matur_NeuriteSpotCountPerNeuron: CCTE's Synaptogenesis and Neurite Maturation Assay in rat cortical cells for Neurite Spot Count per Neuron Count, Mundy Lab (AID 2284215). An outline of the steps: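 Read-out: neurite-associated synaptophysin puncta per neuron, imaged by high-content analysis after MAP2, synaptophysin and Hoechst staining. Rat primary cortical cultures, dosed DIV 7 through DIV 12; DMSO served as baseline.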

Test [12] is described as follows: CCTE_Mundy_HCI_Cortical_Synap_Neur_Matur_SynapseCount: CCTE's Synaptogenesis and Neurite Maturation Assay in rat cortical cells for Synapse Count, Mundy Lab (AID 2284218). The gist of the method:
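Endpoint: synapses/neuron by HCI (synaptophysin puncta on MAP2-labelled neurites, Hoechst nuclei). Rat primary cortical cells, AraC DIV 5, dosed DIV 7, fixed DIV 12; DMSO negative control.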

Test [13] is described as follows: CCTE_Mundy_HCI_hN2_NOG_NeuriteCount: CCTE's Neurite Outgrowth Assay in human hN2 cells for Neurite Count, Mundy Lab (AID 2284219; active = hit-call score of the fitted dose curve at least 0.9, where 1 is the maximum). The gist of the method:
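In this morphology assay, hNP1-derived neurons received test chemical 2 h post-plating and were fixed two days later in warm paraformaldehyde/sucrose containing Hoechst 33342. Neurites, labelled by rabbit anti-βIII-tubulin (1:800) and Alexa Fluor-488 (1:500), were counted automatically.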

Test [14] can be described thus: CCTE_Mundy_HCI_hN2_NOG_NeuriteLength: CCTE's Neurite Outgrowth Assay in human hN2 cells for Neurite Length, Mundy Lab (AID 2284220; active = hit-call score of the fitted dose curve at least 0.9, where 1 is the maximum). An outline of the steps: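 Using βIII-tubulin immunofluorescence and Hoechst nuclear counterstain, this component quantifies neurite length in hNP1-derived neurons.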
Test [15] is described as follows: CCTE_Shafer_MEA_acute_LDH: CCTE's Lactate Dehydrogenase Assay for Cytotoxicity in the Neural Acute Assay, Shafer Lab (AID 2284086; active = hit-call score of the fitted dose curve at least 0.9, where 1 is the maximum;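 note: active means LDH release rises above DMSO vehicle level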). The gist of the method: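 Cytotoxicity readout: spectrophotometric LDH activity in supernatant of rat primary cortical neurons, post-plating day 13 or 15, sampled after 40 min compound exposure; signal gain relative to DMSO baseline.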

The nature of test [16]: UKN5_HCS_SBAD2_neurite_outgrowth: University of Konstanz (UKN) Leist Lab Neurite Outgrowth Assay in human iPSC-derived immature Dorsal Root Ganglia Neurons (UKN5) (AID 2284070). Conditions: actives raise or lower the signal. An outline of the steps:
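Neurite outgrowth is quantified as calcein-AM-labelled neurite area in human iPSC-derived peripheral neurons treated for 24 h, starting 1 h after plating in medium with CHIR99021 (1.5 uM), SU5402 (5 uM) and DAPT (5 uM).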

The nature of test [17]: CCTE_Shafer_MEA_dev_AB: CCTE's Alamar Blue Assay for Cytotoxicity in the Neural Network Formation Assay, Shafer Lab (AID 2284083; active = hit-call score of the fitted dose curve at least 0.9, where 1 is the maximum;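 note: resazurin reduction fluorescence as viability of cultured neurons; twelve days of exposure from plating with re-dosing on DIV 5 and 9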). The gist of the method: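 Cytotoxicity companion to the developmental MEA: primary rat cortical neurons, 12-day exposure starting day 0, compound refreshed DIV 5 and 9; resazurin fluorescence, fitted against DMSO vehicle.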
A general note: The colour change of resazurin is a common sign of viable cells or microbes.

A short description of test [18]: UKN2_HCS_IMR90_neural_migration: University of Konstanz (UKN) Leist Lab Neural Crest Cell Migration Assay in human induced IMR90 Pluripotent Stem Cells (UKN2) (AID 2284204). Conditions: actives raise or lower the signal. The gist of the method:
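Using a 96-well stopper format with PLO/laminin/fibronectin coating, neural crest cells from iPSC migrate in cytokine-supplemented N2-S medium; after 24 h, chemicals are applied for a further 24 h, then cells are imaged after dye staining.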

A short description of test [19]: TAMU_PeakParms_SingleDonor1434_Chronotropy: Texas A&M University (TAMU) 1.5-hr Human Induced Pluripotent Stem Cell (iPSC)-derived Cardiomyocytes Calcium (Ca+2) Flux Assay for Cardiotoxicity: Chronotropy (changes in peak frequency) (AID 2284217). Particulars: actives raise or lower the signal. An outline of the steps: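 Using fluorescent Ca2+ flux, average beats per second are measured in human iPSC-derived cardiomyocytes treated 90 min (0.5% DMSO vehicle, 0.2–100 uM). Non-beating data points are removed; activity is modeled in both directions relative to DMSO controls.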

Test [20] is described as follows: CCTE_Mundy_HCI_hN2_NOG_NeuronCount: CCTE's Neurite Outgrowth Assay in human hN2 cells for Neuron Count, Mundy Lab (AID 2284221; active = hit-call score of the fitted dose curve at least 0.9, where 1 is the maximum). The gist of the method:
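Read-out is the number of betaIII-tubulin-positive neurons imaged by automated high-content analysis, with DMSO as negative control.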

As to `CCCCOCCOP(=O)(OCCOCCCC)OCCOCCCC`, the molecule was classed as inactive in test [1], in test [2] and in [3].

Consider `O=C(O)C(F)(F)OC(F)(F)C(F)(F)OC(F)(F)F`, for which the outcome in [4] was inactive. Besides, the AC50 in test [5] is 3.78 µM (active).

Take `O=P1(N(CCCl)CCCl)NCCCO1` (stereo not drawn): the molecule was classed as inactive in test [4], in [5], in test [6], in test [7], in test [8] and in [9]. Also, the call in [10], in [11], in test [12], in test [13] and in test [14] was inactive.

As for `c1ccc(OP(Oc2ccccc2)Oc2ccccc2)cc1`, the call in test [4] and in test [5] was inactive.

Regarding `COCCOCCO`, in test [15], the molecule was called inactive.

Turning to `O=S1(=O)OCC2C(CO1)C1(Cl)C(Cl)=C(Cl)C2(Cl)C1(Cl)Cl` (stereo not drawn), the outcome in test [16], in [1], in test [2] and in test [3] was inactive.

As for `CCCCC(CC)COC(=O)c1c(Br)c(Br)c(Br)c(Br)c1C(=O)OCC(CC)CCCC` (stereo not drawn), the AC50 in [17] is 0.0248 µM (active). For the same molecule, the call in test [4] and in test [5] was inactive.

With `Nc1ccc2ccccc2c1`, in test [15], the call was inactive.

Take `O=C(O)C(F)(OC(F)(F)C(F)(F)C(F)(F)F)C(F)(F)F` (stereo not drawn): the call in [17], in test [4], in [5], in test [18], in test [1] and in [2] was inactive. For the same molecule, the call in [3], in test [6], in test [7], in test [8], in test [9] and in test [10] was inactive. For the same molecule, the molecule was called inactive in [11] and in test [12].

Turning to `CCCCC(CC)COP(=O)(Oc1ccccc1)Oc1ccccc1` (stereo not drawn), the outcome in [17], in test [15], in test [4], in [5], in test [2] and in [3] was inactive. In addition, the outcome in [6], in [7], in [8], in test [9], in [10] and in [11] was inactive. Also, the result in test [19] and in test [12] was inactive. In addition, the AC50 in test [1] is 0.542 µM (active).

Take `CC(O)C(F)(F)C(F)(F)F` (stereo not drawn): the result in [17], in test [4] and in test [5] was inactive.

`Cc1ccc(N)cc1N`: the molecule was called inactive in [15].

For `O=C(O)C(F)(F)C(F)(F)C(=O)O`, the molecule was classed as inactive in test [17] and in test [4]. Besides, in test [5], the AC50 was 1.81 µM (active).

In the case of `COP(=O)(CCC(=O)NCO)OC`, the result in test [15] was inactive.

In the case of `ClC1=C(Cl)C2(Cl)C3C(Cl)C(Cl)CC3C1(Cl)C2(Cl)Cl` (stereo not drawn), the AC50 in test [17] is 7.42 µM (active); in test [4], 7.75 µM (active); in [5], 7.71 µM (active). Further, the result in [15] was inactive.

As to `CCOP(=S)(Oc1ccc([N+](=O)[O-])cc1)c1ccccc1` (stereo not drawn), the call in [15] was inactive.

On to `O=C(O)C1C(C(=O)O)C2(Cl)C(Cl)=C(Cl)C1(Cl)C2(Cl)Cl` (stereo not drawn), for which the molecule was classed as inactive in test [4] and in test [5].

In the case of `OCC(F)(F)OC(F)(F)C(F)(F)OC(F)(F)C(F)(F)OC(F)(F)F`, the call in test [17], in [4] and in test [5] was inactive.

Take `CCC1(c2ccccc2)C(=O)N=C(O)NC1=O` (stereo not drawn): the outcome in test [17], in test [4], in [5], in test [6], in [7] and in [8] was inactive. Besides, the result in test [9], in [10], in test [11], in test [12], in test [13] and in test [14] was inactive. Besides, the call in [20] was inactive. Further, the AC50 in [19] is 29.7 µM (active).
